Source: the supplement of paper PMC10849652
Targets with a hit are over-represented here; the source holds about 7,900 in all. About 0.6% of all pairs of compound and target were hits. Values without a mark were called inactive.

Tests used:
Assay in all cases: log2 fold change, soluble protein after heating vs DMSO (PISA); higher = thermal stabilisation; K562 cells, 10 uM, 30 min; active = over 0.2 and 3.5 SD of the protein, either way, in both replicates (recomputed)
[1] = compound: C1=CC=C(C=C1)[C@H](COC2=CC3=C(C=C2)NC(=O)N3)NC(=O)C4=CC=CN(C4=O)CC5=CC(=C(C=C5)F)F
In short: (§1)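 For each measurement, 10 μM compound was applied for 30 min to K562 cells at 2×10^6 cells/mL. Aliquots were heated for 3 min across 48°C-58°C, pooled, and extracted in PBS with 0.5% NP-40 at 4°C; the supernatant after 21,000xg for 90 min was soluble protein. This was quantified by TMTpro 16plex LC-MS/MS with channel sums equalised, and thermal stability was reported relative to control samples from duplicates, on a log2 fold-change scale.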

[2] = compound: CC1=C(SC2=C1C(=N[C@H](C3=NN=C(N32)C)CC(=O)N)C4=CC=C(C=C4)Cl)C
In short: as §1

[3] = compound: CC1=C2C(=CC=C1)N=C(N(C2=O)C3=CC=CC=C3C)CN4C=NC5=C(N=CN=C54)N
In short: as §1

[4] = compound: Cc1sc2c(c1C)C(c1ccc(Cl)cc1)=N[C@@H](CC(=O)OC(C)(C)C)c1nnc(C)n1-2
In short: as §1

[5] = compound: c1ccc([C@@H]2C[C@H]2NC2CCNCC2)cc1
In short: as §1

Chain of UniProt Q969N2 (Q969N2 whole entry, looked up): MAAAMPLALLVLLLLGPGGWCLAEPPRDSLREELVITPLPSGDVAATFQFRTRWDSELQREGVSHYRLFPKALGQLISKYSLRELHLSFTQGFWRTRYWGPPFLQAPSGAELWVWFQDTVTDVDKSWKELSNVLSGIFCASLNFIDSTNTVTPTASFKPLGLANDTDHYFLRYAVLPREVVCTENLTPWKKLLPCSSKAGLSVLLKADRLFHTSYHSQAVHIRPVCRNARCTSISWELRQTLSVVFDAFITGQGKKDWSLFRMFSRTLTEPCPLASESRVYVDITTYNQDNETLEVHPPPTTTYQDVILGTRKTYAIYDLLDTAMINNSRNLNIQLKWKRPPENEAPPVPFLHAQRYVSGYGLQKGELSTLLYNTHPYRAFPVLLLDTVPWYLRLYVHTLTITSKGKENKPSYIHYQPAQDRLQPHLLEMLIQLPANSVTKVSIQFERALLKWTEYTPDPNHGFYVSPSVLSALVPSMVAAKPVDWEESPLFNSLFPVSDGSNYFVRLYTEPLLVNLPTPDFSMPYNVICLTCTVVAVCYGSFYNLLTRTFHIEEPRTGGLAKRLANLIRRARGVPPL
Chain of UniProt Q9BRX2 (Q9BRX2 whole entry, looked up): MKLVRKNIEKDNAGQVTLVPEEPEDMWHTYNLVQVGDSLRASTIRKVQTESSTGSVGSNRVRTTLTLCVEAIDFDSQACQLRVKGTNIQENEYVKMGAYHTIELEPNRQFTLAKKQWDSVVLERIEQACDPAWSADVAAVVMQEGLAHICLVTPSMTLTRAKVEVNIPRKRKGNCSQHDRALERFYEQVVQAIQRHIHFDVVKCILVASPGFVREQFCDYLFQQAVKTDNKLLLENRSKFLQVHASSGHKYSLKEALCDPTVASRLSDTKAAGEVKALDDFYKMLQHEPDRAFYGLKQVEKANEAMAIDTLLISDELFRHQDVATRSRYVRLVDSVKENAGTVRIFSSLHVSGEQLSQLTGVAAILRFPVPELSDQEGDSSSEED
Chain of UniProt Q96A00 (Q96A00 whole entry, looked up): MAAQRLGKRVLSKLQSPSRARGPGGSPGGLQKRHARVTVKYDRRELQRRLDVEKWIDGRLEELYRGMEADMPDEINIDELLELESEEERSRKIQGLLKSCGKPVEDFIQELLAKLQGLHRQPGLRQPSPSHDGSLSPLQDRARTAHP
Chain of UniProt Q9NW08 (Q9NW08 whole entry, looked up): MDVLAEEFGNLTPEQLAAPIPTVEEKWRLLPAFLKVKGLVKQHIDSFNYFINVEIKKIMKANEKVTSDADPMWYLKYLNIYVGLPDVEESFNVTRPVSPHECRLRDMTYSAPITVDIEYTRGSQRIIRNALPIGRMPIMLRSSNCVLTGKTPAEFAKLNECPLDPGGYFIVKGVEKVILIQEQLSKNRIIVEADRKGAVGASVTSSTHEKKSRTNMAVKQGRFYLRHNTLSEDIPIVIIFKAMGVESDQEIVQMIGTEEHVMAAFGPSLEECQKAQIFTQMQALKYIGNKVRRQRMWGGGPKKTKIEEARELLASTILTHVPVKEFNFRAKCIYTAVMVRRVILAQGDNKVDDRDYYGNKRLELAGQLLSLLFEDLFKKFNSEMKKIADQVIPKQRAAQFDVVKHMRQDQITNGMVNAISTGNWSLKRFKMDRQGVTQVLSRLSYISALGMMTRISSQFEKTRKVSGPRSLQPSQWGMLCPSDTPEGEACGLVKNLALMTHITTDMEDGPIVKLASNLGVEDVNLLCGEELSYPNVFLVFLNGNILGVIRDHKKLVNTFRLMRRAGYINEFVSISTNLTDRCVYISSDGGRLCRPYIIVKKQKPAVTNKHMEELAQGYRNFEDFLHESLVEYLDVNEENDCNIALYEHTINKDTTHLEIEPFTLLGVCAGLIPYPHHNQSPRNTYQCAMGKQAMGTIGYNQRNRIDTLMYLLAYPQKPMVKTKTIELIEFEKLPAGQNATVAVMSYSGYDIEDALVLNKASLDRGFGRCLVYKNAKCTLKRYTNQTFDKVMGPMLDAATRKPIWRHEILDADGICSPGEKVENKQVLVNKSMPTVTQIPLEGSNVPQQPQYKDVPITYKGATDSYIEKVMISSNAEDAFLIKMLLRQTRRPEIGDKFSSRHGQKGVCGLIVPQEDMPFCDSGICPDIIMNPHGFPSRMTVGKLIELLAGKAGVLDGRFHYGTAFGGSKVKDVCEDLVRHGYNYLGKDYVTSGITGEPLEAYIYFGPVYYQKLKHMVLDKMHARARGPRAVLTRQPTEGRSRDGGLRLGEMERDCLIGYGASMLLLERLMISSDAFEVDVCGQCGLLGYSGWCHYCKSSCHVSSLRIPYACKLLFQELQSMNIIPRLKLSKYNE
Chain of UniProt Q8N5Y8 (Q8N5Y8 whole entry, looked up): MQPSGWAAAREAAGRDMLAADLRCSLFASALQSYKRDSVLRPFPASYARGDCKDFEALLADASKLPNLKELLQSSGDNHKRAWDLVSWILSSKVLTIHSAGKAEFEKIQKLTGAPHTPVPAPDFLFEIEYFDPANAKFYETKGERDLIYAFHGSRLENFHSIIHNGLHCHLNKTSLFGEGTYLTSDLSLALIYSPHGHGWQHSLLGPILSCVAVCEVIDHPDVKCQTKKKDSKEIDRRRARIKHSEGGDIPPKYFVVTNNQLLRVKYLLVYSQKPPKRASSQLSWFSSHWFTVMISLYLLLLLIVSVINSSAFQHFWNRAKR
Chain of UniProt O60678 (O60678 whole entry, looked up): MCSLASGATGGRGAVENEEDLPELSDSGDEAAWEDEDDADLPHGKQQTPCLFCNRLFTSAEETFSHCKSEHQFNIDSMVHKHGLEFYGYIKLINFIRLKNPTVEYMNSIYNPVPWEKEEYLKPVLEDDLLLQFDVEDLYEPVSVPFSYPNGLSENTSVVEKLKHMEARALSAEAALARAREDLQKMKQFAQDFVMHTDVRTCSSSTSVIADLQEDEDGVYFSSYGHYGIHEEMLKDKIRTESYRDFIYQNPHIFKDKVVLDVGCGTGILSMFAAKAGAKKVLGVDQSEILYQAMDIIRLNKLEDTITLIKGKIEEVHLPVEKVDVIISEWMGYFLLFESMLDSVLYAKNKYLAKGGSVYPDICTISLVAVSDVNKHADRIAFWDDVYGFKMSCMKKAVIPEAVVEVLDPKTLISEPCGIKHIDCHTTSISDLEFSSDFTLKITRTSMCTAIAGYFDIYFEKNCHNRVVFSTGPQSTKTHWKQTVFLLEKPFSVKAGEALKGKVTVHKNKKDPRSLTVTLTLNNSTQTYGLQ
Chain of UniProt Q13523 (Q13523 whole entry, looked up): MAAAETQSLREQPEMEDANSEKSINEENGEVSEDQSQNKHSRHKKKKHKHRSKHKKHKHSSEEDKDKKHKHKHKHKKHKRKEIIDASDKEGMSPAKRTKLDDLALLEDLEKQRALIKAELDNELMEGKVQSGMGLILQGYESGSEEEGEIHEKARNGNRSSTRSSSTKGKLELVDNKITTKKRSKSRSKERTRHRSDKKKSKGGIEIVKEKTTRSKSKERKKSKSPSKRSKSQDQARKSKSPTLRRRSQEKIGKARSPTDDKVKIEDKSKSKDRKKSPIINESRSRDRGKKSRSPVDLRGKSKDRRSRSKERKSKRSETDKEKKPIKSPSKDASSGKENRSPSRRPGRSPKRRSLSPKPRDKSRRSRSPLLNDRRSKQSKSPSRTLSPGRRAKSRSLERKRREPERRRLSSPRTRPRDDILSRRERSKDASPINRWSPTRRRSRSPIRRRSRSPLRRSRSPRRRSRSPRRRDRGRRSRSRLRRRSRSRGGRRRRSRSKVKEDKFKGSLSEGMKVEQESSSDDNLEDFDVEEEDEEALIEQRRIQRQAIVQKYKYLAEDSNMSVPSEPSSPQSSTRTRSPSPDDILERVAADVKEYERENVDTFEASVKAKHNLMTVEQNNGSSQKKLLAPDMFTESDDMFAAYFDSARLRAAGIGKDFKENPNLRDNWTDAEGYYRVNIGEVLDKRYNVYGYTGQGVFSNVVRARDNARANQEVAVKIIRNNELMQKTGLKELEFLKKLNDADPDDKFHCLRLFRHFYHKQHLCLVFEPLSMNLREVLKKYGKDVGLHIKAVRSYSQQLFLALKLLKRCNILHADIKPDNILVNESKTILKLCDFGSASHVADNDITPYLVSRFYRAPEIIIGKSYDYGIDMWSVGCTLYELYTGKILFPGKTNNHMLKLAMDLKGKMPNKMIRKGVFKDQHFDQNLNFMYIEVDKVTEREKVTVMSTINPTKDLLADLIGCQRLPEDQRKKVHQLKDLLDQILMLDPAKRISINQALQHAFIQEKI
Chain of UniProt P48556 (P48556 whole entry, looked up): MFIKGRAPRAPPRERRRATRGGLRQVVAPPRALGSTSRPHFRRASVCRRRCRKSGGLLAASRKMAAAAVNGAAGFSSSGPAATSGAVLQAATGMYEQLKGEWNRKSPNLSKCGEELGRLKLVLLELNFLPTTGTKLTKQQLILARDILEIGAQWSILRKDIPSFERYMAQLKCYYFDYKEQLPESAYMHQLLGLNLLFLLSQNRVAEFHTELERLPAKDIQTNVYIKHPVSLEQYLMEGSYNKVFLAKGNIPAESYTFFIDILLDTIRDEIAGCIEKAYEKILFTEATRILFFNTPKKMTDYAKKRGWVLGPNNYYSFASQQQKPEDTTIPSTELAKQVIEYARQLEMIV
Chain of UniProt P35227 (P35227 whole entry, looked up): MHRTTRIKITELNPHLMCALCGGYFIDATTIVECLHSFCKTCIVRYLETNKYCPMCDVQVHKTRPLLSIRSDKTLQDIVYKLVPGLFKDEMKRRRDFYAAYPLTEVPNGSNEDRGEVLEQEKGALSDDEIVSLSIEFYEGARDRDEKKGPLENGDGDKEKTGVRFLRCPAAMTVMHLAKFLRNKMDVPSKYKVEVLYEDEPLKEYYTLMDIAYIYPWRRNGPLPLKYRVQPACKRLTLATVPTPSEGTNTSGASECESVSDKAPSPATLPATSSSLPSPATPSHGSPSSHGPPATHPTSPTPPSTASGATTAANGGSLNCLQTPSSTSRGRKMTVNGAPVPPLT
Chain of UniProt Q6EEV4 (Q6EEV4 whole entry, looked up): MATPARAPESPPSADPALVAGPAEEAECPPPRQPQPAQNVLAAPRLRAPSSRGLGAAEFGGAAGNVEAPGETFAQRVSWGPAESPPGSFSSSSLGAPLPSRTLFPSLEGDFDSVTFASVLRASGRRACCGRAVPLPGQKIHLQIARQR

Target	log2 fold change [1]	log2 fold change [2]	log2 fold change [3]	log2 fold change [4]	log2 fold change [5]
PPP1R14A (UniProt Q96A00)	0.011	0.009	-0.002	0.061	-0.013
PPP2R5E (UniProt Q16537)	-0.045	0.1	0.105	-0.118	0.05
PELO (UniProt Q9BRX2)	-0.037	0.116	0.103	0.064	-0.049
PML (UniProt P29590)	-0.008	-0.054	0.002	-0.005	0.001
PTDSS1 (UniProt P48651)	-0.027	-0.072	-0.115	0.042	0.017
PRPF4B (UniProt Q13523)	0.118	-0.098	0	0.109	0.168
PSMD8 (UniProt P48556)	0.014	-0.07	-0.01	-0.001	0.071
POLR2M (UniProt Q6EEV4)	0.092	0.105	-0.002	-0.128	-0.107
PCGF2 (UniProt P35227)	-0.046	0.133	-0.015	0.002	-0.05
PNPLA2 (UniProt Q96AD5)	0.06	0.014	0.037	0.068	-0.046
PLCL1 (UniProt Q15111)	0.12	0.073	0.165	-0.029	0.052
POLR2M (UniProt P0CAP2)	-0.021	0.096	0.045	0.004	-0.062
PLCG1 isoform 2 (UniProt P19174)	-0.059	0.038	0.033	0.063	-0.028
PARN (UniProt O95453)	-0.018	0.059	0.071	-0.028	0.025
PLBD1 (UniProt Q6P4A8)	0.005	-0.011	-0.018	-0.006	0.013
POLR3B (UniProt Q9NW08)	-0.035	-0.02	0.078	0.04	-0.046
PYGB (UniProt P11216)	0.024	0.037	0.003	0.015	-0.003
PIGT (UniProt Q969N2)	0.022	0.142	-0.013	0.276 (active)	-0.021
PRMT3 (UniProt O60678)	-0.1	0.077	0.024	-0.013	0.001
PEX11B (UniProt O96011)	-0.027	0.056	-0.01	-0.008	-0.005
PSMD3 (UniProt O43242)	0.028	-0.055	-0.006	-0.023	-0.011
PRKAR2A (UniProt P13861)	0.044	0.046	0.054	0.018	-0.003
PARP16 isoform 3 (UniProt Q8N5Y8)	-0.019	-0.019	0.012	-0.041	0.001
PJA2 (UniProt O43164)	0.005	-0.042	0.021	0.006	0.024
